An excerpt weighted towards active compounds, which were near 12% of everything screened.
Pf growth 96h – inhibits malaria parasite growth, 96 h | P. falciparum luciferase reporter growth, 96 h | Potency, µM (highest dose often 28.7 µM), most hits filed as inhibitors | 6.9% of 320,000 active | AID 504834
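P. falciparum expressing integrated firefly luciferase grown in erythrocytes (2% hematocrit, 0.05% parasitemia final) with compounds for 96 hours at 37 C, 5% CO2. Growth inhibition read as loss of luminescence after adding luciferase detection reagent.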
Sm TGR inh – S. mansoni TGR enzyme inhibition | Q962Y6 | purified TGR, DTNB reduction, TNB absorbance 405 nm | Potency, µM (top dose mostly 114 µM), actives largely listed as inhibitors | 3% of 360,000 active | AID 485364; also: nearly all actives have a fitted effect of over 60% in size
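TGR 20 nM + NADPH 100 uM (dispensed conc.), cpd preinc 15 min RT; start with NADPH (500 uM addition) then DTNB (15 mM addition). Kinetic TNB absorbance, 405 nm filter. Four-parameter Hill fit across titration.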
SARS PLpro yeast – SARS-CoV PLP inhibition in yeast | S. cerevisiae expressing SARS-CoV PLpro, growth rescue | Potency, µM (series often up to 32.9 µM), hits mostly activators | 0.19% of 330,000 active; calls by dose curve; also: nearly all actives have a fitted effect of over 55% in size
Pf growth 48h – P. falciparum growth inhibition at 48 hours (one generation). 5.9% of 310,000 active. P. falciparum luciferase growth in erythrocytes, 48 h. Potency, µM (doses to about 28.7 µM), hits mostly inhibitors
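Luciferase-expressing P. falciparum in infected erythrocytes (2% hematocrit, 0.1% parasitemia final) in RPMI 1640/0.5% Albumax were exposed to compound for 48 hours at 37 C, 5% CO2; growth read as luminescence.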
Each line names hits and unclear results; the compound was inactive in the other large screens. Unless noted, calls follow the shape of the dose curve; as a rule, active = well fitted curve in the direction sought with a large enough effect; inconclusive = small, poorly fitted or top-dose-only effect, or another doubt; inactive = no such curve, though single readings can be large; an effect the other way counts as inactive or inconclusive.

CCC/C(O)=C1\C(=O)CC(c2ccccc2)CC1=NCCc1c(C)[nH]c2ccccc12 (centres undefined)	Pf growth 96h inconclusive, Pf growth 48h 2.6µM
COC(=O)c1ccc(NC(=O)C2C3C=CC(O3)C2C(=O)O)cc1 (centres undefined)	Sm TGR inh inconclusive
CSc1ccccc1NC(=O)C1=CC(c2ccc(C)cc2)=NS(=O)(=O)N1C	none
COC(=O)[C@]12OC[C@]34C([C@@H](O)[C@@H]1O)[C@]1(C)CC(=O)C(O)=C(C)[C@@H]1C[C@H]3OC(=O)[C@H](O)[C@@H]24 (some centres undefined)	Pf growth 96h 1µM, Pf growth 48h 1µM
COc1ccccc1NC(=S)NC(=O)CCc1ccccc1	Sm TGR inh 4.47µM
Cc1cccc(C)c1OCC(=O)Nc1ccc(Cl)cc1C(=O)c1ccccc1	none (no result: Pf growth 96h, SARS PLpro yeast, Pf growth 48h)
O=C1NC(=S)S/C1=C\c1coc2ccccc2c1=O	Pf growth 96h inconclusive, Sm TGR inh inconclusive
COC(=O)c1ccc(C23CC4(C2)[C@H](CN(CC2CCCCC2)[C@@H]4c2ccccc2)C3c2ccc(C(F)(F)F)cc2)cc1 (some centres undefined)	Pf growth 96h inconclusive, Sm TGR inh inconclusive, Pf growth 48h inconclusive
O=C1C=CC(=C(c2ccc(O)cc2)c2ccc(O)cc2)C=C1	Pf growth 96h 7.4µM, Pf growth 48h 7.4µM
Cc1ccccc1CN1CCNC(=O)C1CC(=O)O (centres undefined)	Sm TGR inh 25.1µM
O=C(/C=C/c1cccc(Cl)c1)N1CCC(Cc2ccccc2)CC1	none
C=CCN(c1ccccc1)S(=O)(=O)c1cccc(C(=O)NCC(c2ccc(F)cc2)N2CCOCC2)c1 (centres undefined)	Pf growth 96h inconclusive, Pf growth 48h 13µM
CC(Oc1ccc2c3c(c(=O)oc2c1)CCCC3)C(=O)NC1CC(C)(C)NC(C)(C)C1 (centres undefined)	Pf growth 96h 9.3µM, Pf growth 48h 15µM
O=C(CCN1CCOCC1)NNC(=O)Nc1cccc(C(F)(F)F)c1	Pf growth 96h 10.4µM
O=S(=O)(NCc1nc2cccnc2n1Cc1ccccc1Cl)c1ccc2c(c1)CCCC2	none (no result: Pf growth 96h, SARS PLpro yeast, Pf growth 48h)
COc1ccc2c(CN3CC=C(c4ccccc4)CC3)cc(=O)oc2c1	Pf growth 96h inconclusive, Sm TGR inh inconclusive, Pf growth 48h inconclusive
Cc1cc(C)n(CC(=O)N/N=C/c2ccc3c(c2)OCO3)n1	Pf growth 96h 3.7µM
Cc1nc(Nc2ncc(C(=O)Nc3c(C)cccc3Cl)s2)cc(N2CCN(CCO)CC2)n1	Pf growth 96h 7.6µM, Pf growth 48h 9.5µM (no result: Sm TGR inh, SARS PLpro yeast)
CC(NC(=O)c1cc2ccccn2n1)c1ccccc1 (centres undefined)	none (no result: Pf growth 96h, SARS PLpro yeast, Pf growth 48h)
Cc1ccc(C(=O)NC2CC(C)(C)NC(C)(C)C2)cc1Cl	none
Cc1ccc(C(=O)N2CCCCC2)cc1S(=O)(=O)N1CCCCCC1	Pf growth 96h 8.28µM, Pf growth 48h inconclusive
CC(COc1ccccc1)NC(C)C(O)c1ccc(O)cc1 (centres undefined)	Pf growth 96h inconclusive
OC1c2cc(Br)ccc2N=C2CCCN21 (centres undefined)	Pf growth 96h 10.4µM, Pf growth 48h 8.28µM
CCOC(=O)c1cnc(-n2nc(C)cc2C)nc1Nc1ccc(N(C)C)cc1	Pf growth 96h 3.3µM, Pf growth 48h 5.2µM
CC1(C)CC(=O)C2=C(C1)N(c1ccc(Cl)cc1)C(=O)C2(O)C(F)(F)F (centres undefined)	none
C[N+](C)(C)CC(=O)Nc1ccc(Cl)cc1C(=O)c1ccccc1	Pf growth 48h 12µM
Cc1ccc(S(=O)(=O)N2CCN(C(=O)c3ccc(N4CCCC4)c([N+](=O)[O-])c3)CC2)cc1	Pf growth 96h 8.28µM, Pf growth 48h inconclusive
CCCCC(=O)Nc1c(C(=O)N2CCN(c3ccccc3)CC2)oc2ccccc12	none (no result: Pf growth 96h, SARS PLpro yeast, Pf growth 48h)
CCc1noc(C)c1C(=O)OC(C)C(=O)Nc1ccccc1OC (centres undefined)	Pf growth 48h inconclusive
Cc1cccc(NC(NC(=O)c2cccnc2)C(Cl)(Cl)Cl)c1 (centres undefined)	Pf growth 96h 13µM, Pf growth 48h inconclusive
Cn1nc(C(=O)Nc2cccc(C(F)(F)F)c2)c2c1-c1ccccc1S(=O)(=O)C2	none (no result: Pf growth 96h, SARS PLpro yeast, Pf growth 48h)
CCOc1ccc(N(Cc2ccc(OC)c(OC)c2)C(=O)c2ccco2)cc1	Pf growth 48h 12µM
CCOC(=O)c1ccc(NC(=O)CN(Cc2ccc(C)cc2)S(=O)(=O)c2ccc(C)cc2)cc1	none (no result: Pf growth 96h, SARS PLpro yeast, Pf growth 48h)
O=C(c1cccc(NS(=O)(=O)c2cccc(C(F)(F)F)c2)c1)N1CCOCC1	Pf growth 96h inconclusive
COc1ccc(NC(=S)NC(NC(=O)c2ccc(Cl)cc2Cl)C(Cl)(Cl)Cl)c([N+](=O)[O-])c1 (centres undefined)	none (no result: Pf growth 48h)
COc1ccc(NC(=O)CC(C)n2nc(C)cc2C)cc1Cl (centres undefined)	none (no result: Pf growth 96h, SARS PLpro yeast, Pf growth 48h)
Cc1cc2ccccc2c(=O)[nH]1	none
CN(C)CCOc1nc(-c2ccccc2)nc2c1oc1ccccc12	Pf growth 96h 10µM, Pf growth 48h 9.3µM
CCc1ccccc1NC(=O)N1CCC(NC(=O)C(Cc2ccc(OC)c(OC)c2)NC(C)=O)CC1 (centres undefined)	Pf growth 96h 12µM, Pf growth 48h inconclusive
Cc1nn2cc(-c3ccc(OC(C)C)cc3)nc2s1	none (no result: Pf growth 96h, SARS PLpro yeast, Pf growth 48h)
Cn1c(O)c(C(=Nc2ccccc2)SCc2ccc(Cl)cc2)c(=O)n(C)c1=O	Pf growth 96h inconclusive, Sm TGR inh 20µM, Pf growth 48h inconclusive
CN1CCC(Nc2ncc3ncnc(Nc4ccc(F)c(Cl)c4)c3n2)CC1	Pf growth 96h 3.4µM, Pf growth 48h 1.7µM (no result: Sm TGR inh, SARS PLpro yeast)
CC(C(=O)Nc1ccccc1-c1ccccc1)N1CCCCC1 (centres undefined)	Pf growth 96h inconclusive (no result: Pf growth 48h)
C#CCOCCOCCOCCNc1nc(N2CCOCC2)nc(N2CCN(C(=O)[C@H]([C@@H](C)CC)n3cc([C@@H](N)Cc4ccc(O)cc4)nn3)CC2)n1	Pf growth 96h inconclusive, Pf growth 48h 1.5µM
COc1ccccc1/C=C/C=C1\Oc2c(ccc(O)c2CN(C)C)C1=O	Pf growth 96h inconclusive, Sm TGR inh inconclusive, Pf growth 48h 2.6µM
CC(=O)Nc1ccc(C(=O)N2CCN(S(=O)(=O)c3ccc4c(c3)OCCCO4)CC2)cc1	Pf growth 96h inconclusive, Pf growth 48h inconclusive
CCNC(=S)N(CCCO)Cc1cc2cc3c(cc2[nH]c1=O)OCCO3	Pf growth 96h inconclusive
O=C1CN(C(=O)COC(=O)c2c(F)cccc2Cl)c2ccccc2N1	none (no result: Pf growth 96h, Sm TGR inh, Pf growth 48h)
COC(=O)c1ccc(N2CCN(C)CC2)c(NC(=O)c2cccs2)c1	none
CC1CCN(C(=O)c2cnn(-c3cccc(Cl)c3)c2C2CCN(C(=O)OC(C)(C)C)CC2)CC1	none (no result: Pf growth 96h, SARS PLpro yeast, Pf growth 48h)
Cc1nc2cc(-c3cccc(F)c3)nn2c(C)c1CCC(=O)NC(C)CCc1ccco1 (centres undefined)	Pf growth 96h 10µM (no result: Pf growth 48h)
N#Cc1ccc(CSc2nnc(-c3ccccn3)n2-c2ccccc2)cc1	none (no result: Pf growth 96h)
COc1cccc(/C=N/N2CCN(C3c4ccccc4-c4ccccc43)CC2)c1O	Pf growth 96h inconclusive, Pf growth 48h 13.1µM
Cc1ccc(C)c(N2CCN(C(=O)c3cccn3-c3nnc(N4CCCCC4)s3)CC2)c1	none (no result: Pf growth 96h, SARS PLpro yeast, Pf growth 48h)
COc1ccccc1N1CCN(C(=O)c2cnn(-c3cccc(Cl)c3)c2C2CCN(C(=O)OC(C)(C)C)CC2)CC1	none (no result: Pf growth 96h, SARS PLpro yeast, Pf growth 48h)
CCC(C)NC(=O)c1sc2nc(C)c(C(=O)Nc3ccc(C)cc3C)c(-c3ccccc3Cl)c2c1N (centres undefined)	none (no result: Pf growth 96h, SARS PLpro yeast, Pf growth 48h)
O=C(NC1CC1)c1ccc2c(c1)C1C3CCC(C3)C1C(c1ccccc1)N2 (centres undefined)	Pf growth 96h 7.4µM, Pf growth 48h 9.3µM

From PubChem BioAssay
